BoNT-A LC inh2 = BoNT A light chain protease inhibition; multiplex microsphere protease substrate cleavage, flow cytometry; inhibition, % at 10 µM; hit rate 0.17% among 360,000; further: plate controls were buffer without enzyme for full effect and enzyme alone for no effect
BoNT-F LC inh = inhibitors of Botulinum neurotoxin F light chain protease. inhibition, % at 10 µM. hit rate 0.22% among 360,000. AID 588497. Multiplex microsphere protease cleavage assay, flow cytometry; in the data active means inhibition above about 35%, passing the limit was not always enough; inconclusive means no clear call, values can overlap the other calls; further: plate controls were buffer without enzyme for full effect and enzyme alone for no effect
MazEF act = increases E. coli MazEF RNase cleavage of RNA | FAM/BHQ RNA-DNA oligo cleavage fluorescence, 5 h | activation, % at 20 µM | hit rate 0.32% among 350,000 | AID 504720; in the data active means activation above about 50%
Target sequence (P0AE70 whole entry, looked up): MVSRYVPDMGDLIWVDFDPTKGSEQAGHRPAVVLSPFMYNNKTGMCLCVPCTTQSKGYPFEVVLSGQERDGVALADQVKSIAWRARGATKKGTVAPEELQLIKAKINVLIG
Autofluor counter = counter-screen for toxin protease inhibitors: compound fluorescence; compound autofluorescence counterscreen, microsphere flow cytometry; hits give high values; fluorescence intensity (test concentration not listed); hit rate 3.1% among 360,000; AID 624483; in the data active means fluorescence intensity above about 16000; inconclusive means no clear call, values can overlap the other calls
Anthrax LF prot = anthrax lethal factor protease inhibition. hit rate 0.12% among 360,000. multiplex microsphere protease cleavage assay, LF. inhibition, % at 10 µM; further: plate controls were buffer without enzyme for full effect and enzyme alone for no effect
Numbers without * were called inactive; ? = inconclusive; . = no result given; ! = a repeat was not active. This is a sample that favours compounds with a hit; in the whole collection about 3.6% have one here. Unless noted, no stated cut-off is given here; in the data, active means inhibition above about 30%; inconclusive means no clear call, values can overlap the other calls; inactive means below that.

SMILES | BoNT-A LC inh2 | BoNT-F LC inh | MazEF act | Autofluor counter | Anthrax LF prot
CCOC(=O)C1CCCN(C(=O)CN2C(=O)c3ccccc3S2(=O)=O)C1 (centres undefined) | 0 | -3 | 2 | 3773 | 1
CCN1C(=O)[C@H]2[C@@H](c3ccc(SC4CCCCC4)c(OC)c3)N3CCCC[C@@]3(C(=O)OC)[C@H]2C1=O | 0 | -4 | 3 | 4175 | -8
C=CCn1c(N)c(C(=O)N2CCN(C)CC2)sc1=S | 2 | 0 | 3 | 22789* | -7
Cc1noc(C)c1S(=O)(=O)N(C)C[C@H]1Oc2c(NS(=O)(=O)c3cn(C)cn3)cccc2C(=O)N([C@H](C)CO)C[C@@H]1C | 0 | -6 | 8 | 4098 | -10
CC(=O)c1ccc(OC(C)C(=O)NCC2(N3CCOCC3)CCCCC2)cc1 (centres undefined) | 0 | 7 | 7 | 3465 | 6
FC(F)(F)c1cccc(Cn2nnnc2-c2ccc(Cl)cc2)c1 | -1 | -2 | 3 | 22919* | 0
COCCCn1c(C(C)C)nc2oc3cc(OC)ccc3c(=O)c2c1=O | -1 | 1 | 8 | 20914* | 0
CN(C)C(CNC(=O)c1ccc(S(=O)(=O)Nc2ccccc2F)cc1)c1ccco1 (centres undefined) | 1 | -43 | 3 | 3648 | -27
Cc1ccccc1C(=O)Nc1ccccc1C(=O)NCc1ccccc1 | 0 | -2 | -2 | 21881* | -3
COC(=O)[C@H](C)NC(=O)NC(C)CCc1ccccc1 (some centres undefined) | 2 | 2 | -9 | 21607* | 1
C[C@H](NC(=O)[C@@H]1Cc2ccccc2CN1)C(=O)NC1CCCC1 | 1 | -1 | 10 | 5626 | 0
Clc1ccc(CN2C3=NCCN3c3ccccc32)cc1Cl | 0 | -4 | 11 | 23094* | 0
O=C(c1ccco1)N1CCN(c2ccc(N3CCCCC3)nn2)CC1 | 2 | -3 | 1 | ? | -2
C/C(=N/Nc1cc(-c2ccccc2)nc(-c2ccccc2)n1)c1ccc(O)cc1 | 0 | 1 | 18 | 8856 | -4
Cc1cnc(C)c(Nc2nc(C(N)Cc3ccc(Cl)cc3)cs2)n1 (centres undefined) | 0 | -24 | . | 3633 | 3
Cc1ccc(-n2c(=O)c(C#N)cc3c(=O)n4cccc(C)c4nc32)cc1 | ? | -7 | 21 | 20956* | 0
CC(C)C[C@@H](CN1CCC[C@H]1CN1C(=O)C(=O)NC[C@@H]1Cc1ccccc1)N1C[C@H](Cc2ccccc2)N(CC2CCCCC2)C(=O)C1=O | 0 | -3 | . | 4153 | -4
COc1cc(C(=O)N2CCN(C(=O)C(Cc3cc(C)ccc3C)NC(C)=O)CC2)cc(OC)c1OC (centres undefined) | 3 | 1 | 4 | 22028* | -3
O=C(Nc1ccc2oc(-c3ccccc3)nc2c1)c1ccc2c(c1)OCCO2 | 0 | 2 | -24 | 22968* | -1
O=C(NCc1ccc(F)cc1)c1cc(-c2ccco2)on1 | -3 | -6 | -6 | 23399* | -2
CCn1nc(C)c(C(=O)Nc2cc(Oc3ccc(Cl)cc3)cc([N+](=O)[O-])c2)c1C | 3 | 2 | -2 | 19896* | 0
COc1cccc2[nH]c3c(N4CCC(C)CC4)ncnc3c12 | 0 | -4 | 17 | 23249* | 0
CCCNC(=S)Nc1ccc2nc(-c3ccccn3)c(-c3ccccn3)nc2c1 | ? | -1 | -18 | 21151* | 8
Cc1ccccc1NC(=O)c1ccc2c(c1)C(=O)N(CCC(C)C)C2=O | 0 | -8 | 8 | 4342 | 1
Cc1cccc(C(C(=O)NC2CCCC2)N(C(=O)c2csnn2)C2CCCC2)c1 (centres undefined) | 4 | 13 | 10 | 3368 | 2
SMILES | BoNT-A LC inh2 | BoNT-F LC inh | MazEF act | Autofluor counter | Anthrax LF prot
CC(=O)c1sc(=S)n(-c2ccc(Cl)cc2)c1C | -1 | -10 | 2 | 3102 | 1
CCOC(=O)C1CCCN(C(=O)CN2C(=O)c3ccccc3C2=O)C1 (centres undefined) | ? | -1 | 0 | 20127* | -1
NC(=O)c1cc2c3ccccc3ccn2c1-c1ccccc1 | -4 | -4 | 51* | 3958 | 0
CC(C)c1ccc(C(O)c2nc3ccccc3n2C)cc1 (centres undefined) | 1 | ? | -1 | 4021 | 26
COc1ccc(-n2c(O)c(C(C)=NCCN3CCNCC3)c(=O)[nH]c2=O)cc1 | 3 | 6 | -1 | 22171* | 1
COc1ccc(NC(=S)NCc2ccc(F)cc2)cc1 | -2 | -9 | 6 | 3665 | 2
CCCCN1CNC(=S)N(c2cc(C)ccc2C)C1 | 0 | -2 | -2 | 21773* | 0
CCN(CC)S(=O)(=O)c1cccc(S(=O)(=O)N2CCCCC2)c1 | -1 | -10 | -8 | 5442 | -7
Cn1c(=O)c2c(ncn2CC(=O)N/N=C/C=C\c2ccccc2[N+](=O)[O-])n(C)c1=O | . | . | -7 | . | .
CC1=CC(=C2N=C(c3ccccc3)OC2=O)C=C(C)O1 | 0 | -3 | 306* | 8556 | -7
COc1ccc(-c2nnc(SCC(=O)NC3CCCC3)n2C)cc1 | 0 | 4 | 8 | 3498 | 1
COn1c(SCc2ccccc2)nc2ccccc2c1=O | -5 | -31 | -1 | 5829 | -2
CC12CN(NC(=O)c3ccccc3F)C3(C#N)CC1CCC23C (centres undefined) | -1 | -6 | 9 | 4231 | -3
CCOc1ccc2ccccc2c1C(=O)N1CCN(c2ccccc2)CC1 | 6 | 6 | 1 | 21404* | 1
Clc1ccccc1Nc1ncnc2c1nnn2Cc1ccccc1 | ? | -2 | 9 | 16216* | -5
CCCNc1nc(Nc2ccc(C)cc2)nc(N2CCCC2)n1 | 0 | 1 | 4 | 16266* | 0
C=CCn1c(=O)c2c3c(sc2n2c(Nc4ccc(C(=O)OCC)cc4)nnc12)CCCC3 | -3 | -8 | -11 | 17959* | 1
O=C(Nc1cccc(Cl)c1)C1CCCN(S(=O)(=O)c2ccc(F)cc2)C1 (centres undefined) | 0 | -4 | -1 | 20734* | 0
COC(=O)c1c(O)c2ccccc2[nH]c1=O | 8 | 12 | -3 | 19580* | 4
Oc1ccc(Cl)cc1CNCc1cccc2ccccc12 | 0 | -12 | 3 | 3742 | -6
COc1cccc(NC(=O)Nc2cc(Cl)ccc2C)c1 | 0 | -7 | -11 | 2029 | -2
COc1ccc(-c2cc(C(=O)NC3CCCC3)no2)cc1 | 3 | 14 | 6 | 5791 | -1
CCOc1ccc2ccccc2c1C1NC(=O)NC(C)=C1C(=O)OCCOC (centres undefined) | 0 | 1 | -4 | 3887 | 0
Cc1ccc2c(c1)c(/C=C/c1cc[n+](C)cc1)c(C)n2C | -24 | -19 | -962 | 20045* | -4
Cc1ccc(CC(=O)NCCc2ccc(S(N)(=O)=O)cc2)cc1 | 0 | 19 | -4 | 3648 | 7
CCn1c(NC(=O)c2cccs2)c(-c2cccs2)c(=O)c2ccccc21 | ? | 4 | 5 | 20705* | 1
O=C(COc1ccc(S(=O)(=O)NCc2ccccc2)cc1Cl)NCc1ccncc1 | 0 | -2 | 0 | 6416 | -1
N#CCCCCn1c(-c2cncs2)nc2ccccc21 | 1 | 6 | 6 | 3880 | 1
Cc1ccc([N+](=O)[O-])cc1NC(=O)CSc1n[nH]c(-c2cccnc2)n1 | -2 | -4 | -3 | 3686 | -2
Cc1cc(/C=N\NC(=O)CC(=O)NC2CCCCC2)c(C)n1-c1cccc(Cl)c1Cl | -1 | 2 | -2 | 1967 | -2
